The nature of assay [1]: qHTS drug screen for cell cycle checkpoint inhibitors in PARPi-resistant BRCA-mutant ovarian cancer cell lines. (AID 1963452; calls by dose curve; note: potency is the fitted concentration of half-maximal effect). The note with it: PEO1/OlaR viability, CellTiter-Glo luminescence, 96 h; for Z-AUC: stronger effect = lower value. The method, boiled down: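 PEO1, PEO4 and PEO1/OlaR ovarian cancer cells, 600 per well, exposed 96 h at 37C to a dilution series. Viability read by CellTiter-Glo luminescence, normalized to DMSO and empty wells; activity summarized as Z-AUC.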

A short description of assay [2]: qHTS Assay for Lipid Storage Modulators (AID 1519; calls by dose curve; for activity change, negative = inhibition: % is set by controls: 0 for no effect and ±100 for the full control effect). The note with it: Drosophila S3 cells, BODIPY lipid droplet/cell ratio, laser cytometry, cells loaded with oleic acid; for activity change, negative = inhibition: at 57.5 µM (top of the series). The method, boiled down:
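Cells seeded at 5,000 per well were treated with compounds over a concentration series and loaded with oleic acid (400 uM, as added). Lipid droplet fluorescence (488 nm excitation, 500-530 nm channel) was read by laser-scanning cytometry and normalized to 20 uM Triacsin C.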

The nature of assay [3]: Validation of Assay for Modulators of Lamin A Splicing (AID 1459; active = well fitted curve in the direction sought with a large enough effect in the signal ratio; the % refers to the signal ratio;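 note: cells exposed to compound for two days before reading; 0% is about no effect; ratio rise marks activators and ratio drop marks inhibitors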). The essentials:
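Readout: ratio of GFP (500-530 nm) to RFP (575-640 nm) total object intensity by 488 nm laser-scanning cytometry after 48 hrs. Cells were HeLa S3 clones carrying lamin A-EGFP minigene plus DsRed2 viability reporter; vehicle 0.5% DMSO final.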

Assay [4] addresses ATP-dependent DNA helicase Q1 (Homo sapiens) (UniProt P46063). In words: qHTS Validation Assay for Inhibitors of RecQ-Like Dna Helicase 1 (RECQ1) (AID 2353).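 Note: plate controls were DMSO vehicle for no effect and enzyme-free control for full effect.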 The essentials:
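50 nM RECQ1T1 preincubated 15 min with compound in Tris pH 8.0 buffer with MgCl2, DTT, Tween-20 and 2.5 ug/ml poly(dI-dC); started with 200 nM TAMRA/BHQ-2 forked duplex and 2 mM ATP. Unwinding read as fluorescence (525/598 nm), two reads 2 h apart.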

The target of assay [5] is Galactokinase (Homo sapiens) (UniProt P51570). In words: qHTS Validation Assay for Inhibitors of Human Galactokinase (GALK) (AID 493189). Note: 0% is about no effect. The essentials:
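Luminescence from leftover ATP (Kinase-Glo Plus, 10 min) served as read-out after a 1 h room-temperature reaction of 5 nM GALK, 100 uM galactose and 35 uM ATP at pH8.0.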

The mark [6] stands for this setting: measured here: PEO1 parental Z-AUC.
[7] abbreviates: measured here: cell count channel max response.
The mark [8] stands for this setting: measured here: lipid channel max response.

Records with an inconclusive call do not appear. Active and inactive are the calls of the source. Unless noted, calls come from the whole dose curve; as a rule, active = well fitted curve in the direction sought with a large enough effect; inconclusive = small, poorly fitted or top-dose-only effect, or another doubt; inactive = no such curve, though single readings can be large; an effect the other way counts as inactive or inconclusive.

ATP-dependent DNA helicase Q1 (Homo sapiens), sequence (P46063 whole entry, looked up): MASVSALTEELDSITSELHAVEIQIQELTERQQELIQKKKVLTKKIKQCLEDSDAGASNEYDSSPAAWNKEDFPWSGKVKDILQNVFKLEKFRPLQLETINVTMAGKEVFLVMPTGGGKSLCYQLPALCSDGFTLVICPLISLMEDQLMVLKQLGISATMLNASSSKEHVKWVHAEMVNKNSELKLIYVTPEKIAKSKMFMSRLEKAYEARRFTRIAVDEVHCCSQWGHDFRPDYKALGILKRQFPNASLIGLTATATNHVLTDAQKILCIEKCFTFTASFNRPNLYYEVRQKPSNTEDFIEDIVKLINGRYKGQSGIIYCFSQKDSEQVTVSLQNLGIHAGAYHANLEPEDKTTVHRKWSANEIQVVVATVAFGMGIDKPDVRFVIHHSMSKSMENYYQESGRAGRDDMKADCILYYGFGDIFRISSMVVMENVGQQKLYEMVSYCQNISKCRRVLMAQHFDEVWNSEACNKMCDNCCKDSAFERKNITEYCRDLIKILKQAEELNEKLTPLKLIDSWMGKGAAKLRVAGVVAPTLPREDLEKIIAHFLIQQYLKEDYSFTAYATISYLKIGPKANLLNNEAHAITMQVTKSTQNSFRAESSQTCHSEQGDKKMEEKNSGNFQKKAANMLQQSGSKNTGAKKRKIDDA
Galactokinase (Homo sapiens), sequence (P51570 whole entry, looked up): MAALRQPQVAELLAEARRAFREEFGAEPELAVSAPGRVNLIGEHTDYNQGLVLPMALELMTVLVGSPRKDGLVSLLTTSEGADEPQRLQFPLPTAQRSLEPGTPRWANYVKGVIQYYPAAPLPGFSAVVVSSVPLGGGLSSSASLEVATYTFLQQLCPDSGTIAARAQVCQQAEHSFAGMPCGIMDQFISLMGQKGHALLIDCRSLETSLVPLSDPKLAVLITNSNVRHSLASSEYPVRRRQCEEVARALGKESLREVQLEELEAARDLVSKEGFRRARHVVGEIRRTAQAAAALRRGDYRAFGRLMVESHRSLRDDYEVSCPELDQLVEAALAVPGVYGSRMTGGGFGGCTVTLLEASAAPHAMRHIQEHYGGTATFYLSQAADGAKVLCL

Regarding `C/C=C(\C)C(=O)N[C@@H](c1ccccc1)[C@@H](O)C(=O)O[C@H]1C[C@@]2(O)[C@@H](OC(=O)c3ccccc3)[C@@H]3[C@]4(OC(C)=O)CO[C@@H]4C[C@H](O)[C@@]3(C)C(=O)[C@H](OC(C)=O)C(=C1C)C2(C)C`, the results for the Z-AUC in assay [1], in assay [1] (setting [6]) and in assay [1] (measured here: PEO4 Z-AUC) were -2.81 (inactive), -2.97 and -3.26, respectively.

Take `CO/C1=C/C(C)=C\[C@@H](C)[C@@H](O)[C@@H](C)C/C(C)=C\C=C/[C@H](OC)[C@@H]([C@@H](C)[C@@H](O)[C@H](C)[C@@]2(O)C[C@@H](O)[C@H](C)[C@@H](C(C)C)O2)OC1=O`: the Z-AUC is -2.07 (inactive) in assay [1], -2.1 in assay [1] (setting [6]) and -2.32 in assay [1] (measured here: PEO4 Z-AUC).

In the case of `C[C@]12COC(=O)C[C@@H]1CC[C@@H]1[C@@H]2CC[C@@]2(C)[C@H]1CC[C@]2(C)O`, the Z-AUC in assay [1] was 0.596 (inactive); in assay [1] (setting [6]) it was 0.611; in assay [1] (measured here: PEO4 Z-AUC), 0.327.

With `CC(N[C@H]1C[C@@H]1c1ccccc1)c1ccc2c(c1)OCCO2` (stereo partly specified), the Z-AUC is -0.77 (inactive) in assay [1], 0.195 in assay [1] (setting [6]) and -0.131 in assay [1] (measured here: PEO4 Z-AUC).

For `Cn1c(COP(=O)(NCCBr)NCCBr)cnc1[N+](=O)[O-]`, the Z-AUC was 0.865 (inactive) in assay [1], 0.833 in assay [1] (setting [6]) and 1.09 in assay [1] (measured here: PEO4 Z-AUC).

Consider `CC(C)[C@]12O[C@H]1[C@@H]1O[C@@]13[C@@]1(C)CCC4=C(COC4=O)[C@@H]1C[C@@H]1O[C@@]13C2=O`, for which the values for the Z-AUC in assay [1], in assay [1] (setting [6]) and in assay [1] (measured here: PEO4 Z-AUC) were -1.63 (inactive), -0.566 and -1.17, respectively.

With `C[C@@H](C1CC[C@@]2(O)C3=CC(=O)[C@@H]4C[C@@H](O)[C@@H](O)C[C@]4(C)[C@H]3CC[C@]12C)[C@H](O)CCC(C)(C)O` (stereo partly specified), the Z-AUC in assay [1] is 0.596 (inactive); in assay [1] (setting [6]) it was 0.976; in assay [1] (measured here: PEO4 Z-AUC), 1.02.

For `O=C1CC(c2ccc(O)cc2)Oc2cc(O)cc(O)c21` (stereo unspecified), the activity change, negative = inhibition in assay [2] is 9.01% (inactive). The max response is -5.6% in assay [2] (setting [7]) and 4.14% in assay [2] (setting [8]).

As to `C=C(C)[C@@H]1CCC(C)=C[C@H]1c1c(O)cc(CCCCC)cc1O`, the Z-AUC in assay [1] was -0.487 (inactive); in assay [1] (setting [6]) it was 0.125; in assay [1] (measured here: PEO4 Z-AUC) it was 0.904.

Regarding `CCCCCCC(C)(C)c1cc(O)c2c(c1)OC(C)(C)C1CC=C(CO)C[C@H]21` (stereo partly specified), the Z-AUC in assay [1] is 1.02 (inactive); in assay [1] (setting [6]), 0.553; in assay [1] (measured here: PEO4 Z-AUC) it was 0.644.

`Cc1c(N)nc([C@H](CC(N)=O)NC[C@@H](N)C(N)=O)nc1C(=O)N[C@H](C(=O)N[C@@H](C)[C@H](O)[C@@H](C)C(=O)N[C@@H](C(=O)NCCc1nc(-c2nc(C(=O)NCCC[S+](C)C)cs2)cs1)[C@@H](C)O)C(O[C@H]1O[C@H](CO)[C@H](O)[C@@H](O)[C@H]1O[C@H]1O[C@H](CO)[C@@H](O)[C@H](OC(N)=O)[C@@H]1O)c1cnc[nH]1` (stereo partly specified): the Z-AUC was -0.673 (inactive) in assay [1], -1.76 in assay [1] (setting [6]) and 0.233 in assay [1] (measured here: PEO4 Z-AUC).

Take `O=C(CBr)N1CC([N+](=O)[O-])([N+](=O)[O-])C1`: the Z-AUC in assay [1] was 1.13 (inactive); in assay [1] (setting [6]) it was 0.0375; in assay [1] (measured here: PEO4 Z-AUC), 1.

Regarding `CC(=O)OC[C@H]1O[C@@H]([S-])[C@H](OC(C)=O)[C@@H](OC(C)=O)[C@@H]1OC(C)=O.CC[PH+](CC)CC.[Au]`, the Z-AUC was -0.477 (inactive) in assay [1], -0.483 in assay [1] (setting [6]) and -0.599 in assay [1] (measured here: PEO4 Z-AUC).

Turning to `C[C@@H]1CC[C@@]2(OC1)O[C@H]1C[C@H]3[C@@H]4CC=C5C[C@@H](O[C@@H]6O[C@H](CO)[C@@H](O[C@@H]7O[C@@H](C)[C@H](O)[C@@H](O)[C@H]7O)[C@H](O)[C@H]6O[C@@H]6O[C@@H](C)[C@H](O)[C@@H](O)[C@H]6O)CC[C@]5(C)[C@H]4CC[C@]3(C)[C@H]1[C@@H]2C`, the Z-AUC was 0.183 (inactive) in assay [1], -0.31 in assay [1] (setting [6]) and -0.496 in assay [1] (measured here: PEO4 Z-AUC).

Consider `CC(C)(NC(=O)O[C@@H]1CN2CCC1CC2)c1csc(-c2ccc(F)cc2)n1`, for which the Z-AUC in assay [1] is 1.16 (inactive); in assay [1] (setting [6]) it was 0.982; in assay [1] (measured here: PEO4 Z-AUC) it was 1.29.

`C/C1=C/C[C@@H](/C(C)=C/c2csc(C)n2)OC(=O)C[C@H](O)C(C)(C)C(=O)[C@H](C)[C@@H](O)[C@@H](C)CCC1`: in assay [1], the Potency was 19.5 nM (active). For the same compound, the Z-AUC was -2.71 in assay [1] (setting [6]) and -2.82 in assay [1] (measured here: PEO4 Z-AUC).

`N#CC(=Cc1ccc(O)c(O)c1)C(N)=S`: the compound was called inactive in assay [3], in assay [4] and in assay [5].

For `Oc1ccc2c3c1O[C@H]1[C@@H](O)CC[C@@]4(O)C(C2)N(CC2CCC2)CCC314` (stereo partly specified), the compound was called inactive in assay [3], in assay [4] and in assay [5].

For `C[C@H]1C2Cc3ccc(O)cc3[C@]1(C)CCN2CC1CC1`, the call in assay [3], in assay [4] and in assay [5] was inactive.

In the case of `C#CCN(C)C(C)Cc1ccccc1` (stereo unspecified), the call in assay [3], in assay [4] and in assay [5] was inactive. Also, the activity change, negative = inhibition in assay [2] was 2.75% (inactive). In addition, the max response in assay [2] (setting [7]) stood at 64.3%; in assay [2] (setting [8]) it was 65.5%.

For `NNCc1cccc(O)c1`, the compound was called inactive in assay [3], in assay [4] and in assay [5].

Consider `CC(C)(O)C1C2OC(=O)C1[C@]1(O)C[C@H]3O[C@]34C(=O)O[C@H]2[C@]14C` (stereo partly specified) (tested in a mixture with another compound), for which the compound was classed as inactive in assay [3], in assay [4] and in assay [5].

In the case of `C[C@H]1OC[C@@H](C[N+](C)(C)C)O1`, the outcome in assay [3], in assay [4] and in assay [5] was inactive.

On to `CC[C@@H](CO)NC(=O)[C@H]1C=C2c3cccc4c3c(cn4C)C[C@H]2N(C)C1`, for which the compound was called inactive in assay [3], in assay [4] and in assay [5]. The activity change, negative = inhibition in assay [2] is 2.02% (inactive). The max response in assay [2] (setting [7]) is 18.8%; in assay [2] (setting [8]), 22.3%.

For the compound `CCCN(CCC)C(=O)Cc1c(-c2ccc(Cl)cc2)nc2c(Cl)cc(Cl)cn12`, the call in assay [3], in assay [4] and in assay [5] was inactive. Also, the activity change, negative = inhibition in assay [2] is 1.58% (inactive). In addition, the results for the max response in assay [2] (setting [7]) and in assay [2] (setting [8]) were -21.2% and -20.1%, respectively.

`CN1CCC23CCCC[C@H]2C1Cc1ccc(O)cc13` (stereo partly specified): the outcome in assay [3], in assay [4] and in assay [5] was inactive. In addition, the activity change, negative = inhibition in assay [2] was 0.333% (inactive). Moreover, the max response in assay [2] (setting [7]) amounted to 15.7%; in assay [2] (setting [8]), 15.2%.

As for `COc1cc(C=C(C#N)C#N)cc(O)c1O`, the result in assay [3], in assay [4] and in assay [5] was inactive. In addition, the activity change, negative = inhibition in assay [2] was -2.14% (inactive). Moreover, the max response in assay [2] (setting [7]) was 23.5%; in assay [2] (setting [8]), 22.3%.
